In the supplement of paper PMC8975748:
Counter-ions that a name gives are not always drawn.

test system: Saccharomyces cerevisiae BY4741 SeMeCo community; experiment: z-score of subpopulation abundance vs DMSO median, subpopulation auxotrophic for U; higher = larger share of this subpopulation than in DMSO controls; settings: 10 µM; 24 h; SM minimal medium; subpopulation (auxotrophy): U
Protocol: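 Fluorescent four-plasmid SeMeCo (self-establishing metabolically cooperating S. cerevisiae BY4741 community; plasmids pH-mRuby2, pL-mWasabi, pU-eCFP, pM-TagRFP657) was grown 24 h in minimal SM medium with each Selleck FDA-approved drug at 10 µM in 384-well plates. Cells were fixed and imaged by high-content confocal microscopy. For each auxotrophic subpopulation (and the prototroph), a z-score gives the deviation from the DMSO vehicle-control population median.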

SMILES | z-score of subpopulation abundance
CN1CC2c3ccccc3Oc3ccc(Cl)cc3C2C1 (stereo not given) [Asenapine maleate] | -0.5
C[N+](C)(C)CCOC(=O)CCC(=O)OCC[N+](C)(C)C [Succinylcholine Chloride Dihydrate] | 0.38
OC(c1cc(C(F)(F)F)nc2c(C(F)(F)F)cccc12)C1CCCCN1 (stereo not given) [Mefloquine HCl] | 0.95
CC1(C)S[C@@H]2[C@H](NC(=O)Cc3ccccc3)C(=O)N2[C@H]1C(=O)O [Penicillin G Sodium] | 0.06
CCN(CC)CCOC(=O)c1ccc(N)cc1 [Procaine] | 1.32
CO[C@H]1C[C@@H]2CC[C@@H](C)[C@@](O)(O2)C(=O)C(=O)N2CCCC[C@H]2C(=O)O[C@H]([C@H](C)C[C@@H]2CC[C@@H](OCCO)[C@H](OC)C2)CC(=O)[C@H](C)/C=C(\C)[C@@H](O)[C@@H](OC)C(=O)[C@H](C)C[C@H](C)/C=C/C=C/C=C/1C [Everolimus (RAD001)] | 2.5
Cc1c(S(=O)(=O)O)oc2c1C(=O)C(=O)c1c-2ccc2c1CCCC2(C)C [Tanshinone IIA sulfonate (sodium)] | -1.39
O=C(Nc1cccc(C2=NCCN2)c1)Nc1cccc(C2=NCCN2)c1 [Imidocarb dipropionate] | 0.07
CCOC(=O)c1ccc(N)cc1 [Benzocaine] | -1.34
CC(c1cc2ccccc2s1)N(O)C(N)=O (stereo not given) [Zileuton] | 0.31
O=[N+]([O-])c1ccc(O)c2ncccc12 [Nitroxoline] | -2.48
CC[C@@H]1/C=C(\C)C[C@H](C)C[C@H](OC)[C@H]2O[C@@](O)(C(=O)C(=O)N3CCCC[C@H]3C(=O)O[C@H](/C(C)=C/[C@@H]3CC[C@@H](O)[C@H](OC)C3)[C@H](C)[C@@H](O)CC1=O)[C@H](C)C[C@@H]2OC [Ascomycin (FK520)] | -0.06
O=C(O)CCc1nc(-c2ccccc2)c(-c2ccccc2)o1 [Oxaprozin] | -1.97
C=C[C@]1(C)C[C@@H](OC(=O)CSC(C)(C)CNC(=O)[C@H](N)C(C)C)[C@]2(C)[C@H](C)CC[C@]3(CCC(=O)[C@H]32)[C@@H](C)[C@@H]1O [Valnemulin HCl] | 0.15
CCCc1nn(C)c2c(=O)[nH]c(-c3cc(S(=O)(=O)N4CCN(C)CC4)ccc3OCC)nc12 [Sildenafil Mesylate] | 1.64
CCn1cc(C(=O)O)c(=O)c2cc(F)c(N3CCNCC3)cc21 [Norfloxacin] | -0.7
c1ccc(C2CN3CCSC3=N2)cc1 (stereo not given) [Tetramisole HCl] | -0.11
O=C1C(N(CO)C(=O)NCO)N(CO)C(=O)N1CO (stereo not given) [Diazolidinyl urea] | -0.26
CCCc1cc(C(N)=S)ccn1 [Protionamide] | -0.66
CCC1(C)CC(=O)NC1=O (stereo not given) [Ethosuximide] | 0.64

SMILES | z-score of subpopulation abundance
Cc1cc2c(s1)Nc1ccccc1N=C2N1CCN(C)CC1 [Olanzapine] | -0.29
COc1ccc2cc([C@H](C)C(=O)O)ccc2c1 [Naproxen] | -1.21
C[C@H]1COc2c(C3(N)CC3)c(F)cc3c(=O)c(C(=O)O)cn1c23 [Pazufloxacin mesylate] | 0.53
CC(C)c1c(C(=O)Nc2ccccc2)c(-c2ccccc2)c(-c2ccc(F)cc2)n1CC[C@@H](O)C[C@@H](O)CC(=O)O [Atorvastatin Calcium] | 0.01
CCS(=O)(=O)CCn1c([N+](=O)[O-])cnc1C [Tinidazole] | 0.56
Clc1ccc(CCC(Cn2ccnc2)Sc2c(Cl)cccc2Cl)cc1 (stereo not given) [Butoconazole nitrate] | 1.85
NC[C@@H]1O[C@H](O[C@H]2[C@@H](O)[C@H](O[C@@H]3[C@@H](O)[C@H](N)C[C@H](N)[C@H]3O[C@H]3O[C@H](CO)[C@@H](O)[C@H](O)[C@H]3N)O[C@@H]2CO)[C@H](N)[C@@H](O)[C@@H]1O [Paromomycin Sulfate] | -0.06
CN(C)CCc1c[nH]c2ccc(CS(=O)(=O)N3CCCC3)cc12 [Almotriptan Malate] | -0.42
O=C(O)c1cn(-c2ccc(F)cc2)c2cc(N3CCNCC3)c(F)cc2c1=O [Sarafloxacin HCl] | 0.41
CC[C@@H]1C(=O)OC[C@@H]1Cc1cncn1C [Pilocarpine HCl] | -0.55
COc1ccc2c(c1)c(CC(=O)OCC(=O)O)c(C)n2C(=O)c1ccc(Cl)cc1 [Acemetacin] | -0.02
CC1=C(C(=O)O)N2C(=O)[C@@H](NC(=O)[C@H](N)c3ccc(O)cc3)[C@H]2SC1 [Cefadroxil hydrate] | -0.62
Nc1nc2[nH]cc(CCc3ccc(C(=O)N[C@@H](CCC(=O)O)C(=O)O)cc3)c2c(=O)[nH]1 [Pemetrexed Disodium Hydrate] | -1.03
CCC(C)(C)c1ccc(CC(C)CN2C[C@@H](C)O[C@@H](C)C2)cc1 (stereo not given in full) [Amorolfine HCl] | 1.83
C[C@]12CC[C@@H]3c4ccc(OC(=O)c5ccccc5)cc4CC[C@H]3[C@@H]1CC[C@@H]2O [Estradiol Benzoate] | -0.43
COc1ccc(C(Cl)=C(c2ccc(OC)cc2)c2ccc(OC)cc2)cc1 [Chlorotrianisene] | 0.17
CCn1cc(C(=O)O)c(=O)c2cc(F)c(N3CCNCC3)nc21 [Enoxacin Sesquihydrate] | 1.2
C[C@H](Nc1ncnc2nc[nH]c12)c1cc2cccc(Cl)c2c(=O)n1-c1ccccc1 [Duvelisib (IPI-145, INK1197)] | 0.89
CCCOc1ccc(C(=O)OCCN(CC)CC)cc1N [Proparacaine HCl] | 0.18
Clc1ccc(C(Cn2ccnc2)OCc2ccsc2Cl)c(Cl)c1 (stereo not given) [Tioconazole] | 1.22
